Results reported in PubChem BioAssay (NCI).
This is part of a sample that, as a whole, favours compounds with a hit. Of some 83,000 tested, about 20% had one in any assay.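 Interpretation: 100, growth as untreated; towards 0, rising growth inhibition; 0, no net growth; 0 to -100, cell death. Compounds scoring below 10 were considered active.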 The source made the active and inactive calls.

System: A498 renal
Assay: NCI-60 one-dose screen, 48 h (100 = growth as untreated, 0 = no growth, -100 = all killed)
Conditions: 10 µM unless noted
Experimental: Growth inhibition of the A498 human tumor cell line is measured as a screen for anti-cancer activity. Cells are grown in 96 well plates and exposed to the test compound for 48 hours. Compounds are tested at a single concentration, which is 10^-5 M for most compounds. The reported endpoint is percent growth (GI% or GIPRCNT), where numbers from 0 - 100% represent growth inhibition, and numbers from -100% - 0 represent cell death. For example, a value of 40 represents 60% growth inhibition. A value of 0 means no net growth occurred over the course of the experiment. A value of -40 indicates 40% of cells at the beginning of the experiment died by the end of the experiment. A value of -100 means all cells are dead at the end of the experiment.
NCI-60 Human Tumor Cell Lines Screen was performed using the standard one-dose NCI protocol, which is described in more detail at https://dtp.cancer.gov/discovery_development/nci-60/default.htm.
Compounds with GIPRCNT values below 10 were considered active. Activity score was based on GIPRCNT using the following formula: […]
Score is 0 for GIPRCNT values of 100 or above, 50 for GIPRCNT values of 0, and 100 for GIPRCNT values of -100.

| SMILES | growth |
| --- | --- |
| COc1ccc2c(c1)c(-c1noc(-c3cn(C)c4ncc(F)cc34)n1)cn2C | 65.7% (inactive) |
| Cc1ccc(S(=O)(=O)N/N=C2\CC3CCC2(C)C3(C)C)cc1 (stereo not given) | 105% (inactive) |
| CS(=O)(=O)c1cccnn1 | 66.7% (inactive) |
| COc1cc2c(cc1OCCCN1CCN(CCCOc3cc4c(cc3OC)C(=O)N3C[C@H](F)C[C@H]3C=N4)CC1)N=C[C@@H]1C[C@@H](F)CN1C2=O | -55% (active) |
| O=C(Nc1ccc(Oc2ccc(F)cc2)c(Cl)c1)c1cccnn1 | 61.1% (inactive) |
| O=C(Nc1cccc(F)c1)c1cc(=O)[nH]c2cc(Br)ccc12 | 30.8% (inactive) |
| CC(=O)OC[C@]12CC[C@@H]([C@@H](C)C(N)=O)[C@@H]1[C@H]1CC[C@@H]3[C@@]4(C)CC[C@H](OC(C)=O)C(C)(C)[C@@H]4CC[C@@]3(C)[C@]1(C)CC2 | -81.7% [100 µM] (active) |
| COc1cc(C)cc2oc3oc(=N)c(C(=O)c4ccccc4)cc3c(=O)c12 | 90.3% (inactive) |
| NC(=O)c1cccc(-c2ccc(S(=O)(=O)Nc3ccc4c(c3)N(C(=O)C3CC3)CCC4)cc2)c1 | 5.86% (active) |
| CN(C)c1ccc(N=Nc2ccc3ccccc3c2)cc1 | 88.5% (inactive) |
| Cc1ccc(S(=O)(=O)n2cc(C(=O)C(=O)N3CCCCC3)c3ccccc32)cc1 | 90.8% (inactive) |
| COc1ccc(OC)c([N+](=O)[O-])c1C(=O)CNC(C)=O | 94.1% (inactive) |
| O=C(O)c1cn(C2CC2)c2cc(N3CCN(Cc4cc(Cl)ccc4O)CC3)c(F)cc2c1=O | 94% (inactive) |
| Nc1cc(Cl)cc2cccnc12 | 116% (inactive) |
| C=C(C)[C@@H]1CC[C@]2(COCCC#N)CC[C@]3(C)[C@H](CC[C@@H]4[C@@](C)(CCCNCCC#N)[C@H](C(=C)C)CC[C@]43C)[C@@H]12 | 90.5% [100 µM] (inactive) |
| COc1ccc(OC)c(NC=O)c1 | 103% (inactive) |
| CCN(CCNc1ccc(C)c2sc3cc(Cl)ccc3c(=O)c12)CC(C)O (stereo not given) | 51.4% (inactive) |
| O=C(NCCCNC(=O)OCc1ccc2c(Br)cc(Br)c(O)c2n1)OCc1ccc2c(Br)cc(Br)c(O)c2n1 | -2.82% (active) |
| O=C(NNc1ccc(-c2ccccc2)nn1)c1ccc(F)cc1 | 67.6% (inactive) |
| Cn1cc(-c2noc(-c3cn(C)c4ncc(F)cc34)n2)c2ccccc21 | 62.9% (inactive) |

| SMILES | growth |
| --- | --- |
| O=C1C(Cl)=C(Nc2ccc3cn[nH]c3c2)C(=O)c2ccccc21 | 93% (inactive) |
| C#CCC(C(=O)OCC)C(=O)OCC | 94.6% (inactive) |
| Nc1cc(N)c(N=Nc2ccc(S(=O)(=O)O)cc2)cc1N=Nc1ccc(-c2ccc(N=Nc3ccc(O)c(C(=O)O)c3)cc2)cc1 | 108% (inactive) |
| CN(C)CCOc1ccc(/C(=C(/CCCl)c2ccccc2)c2ccccc2)cc1 | 65.7% (inactive) |
| C#C[C@]1(O)CC[C@H]2[C@@H]3CC=C4c5nc(Nc6ccccc6[N+](=O)[O-])sc5CC[C@]4(C)[C@H]3CC[C@@]21C | 11.7% (inactive) |
| CCC(Br)(CC)C(=O)c1ccc(OCC(=O)O)c(Cl)c1Cl | 97.1% (inactive) |
| O=[N+]([O-])c1cc(CCl)ccc1OCCBr | 91.9% (inactive) |
| Cc1ccc(C2=C/C(=C/c3ccc(Br)cc3)C(=O)N2CCc2ccc(S(N)(=O)=O)cc2)cc1 | 78.5% (inactive) |
| Nc1ccc(NC(=O)c2ccccc2)c2c1C(=O)c1ccccc1C2=O | 113% (inactive) |
| O=C(N=c1n(-c2ccccc2)nc2n1CCN2C1=NCCN1C(=O)c1ccc(Cl)cc1)c1ccc(Cl)cc1 | 73.7% (inactive) |
| COc1cc(/C=C/C(=O)/C=C/c2ccc(-n3ccnc3C)cc2)ccc1O | 78.8% (inactive) |
| C#C[C@]1(O)CC[C@H]2[C@@H]3CC=C4c5nc(Nc6ccccn6)sc5CC[C@]4(C)[C@H]3CC[C@@]21C | -49% (active) |
| O=C(N/N=C\c1cc(Cl)ccc1O)N/N=C/c1cc(Cl)ccc1O | 80.3% (inactive) |
| Cc1cc(C)c(S(=O)(=O)/N=c2/n(-c3ccccc3)nc3n2CCN3C2=NCCN2)c(C)c1 | 61.8% (inactive) |
| O=C(O)c1ccccc1C(F)(F)F | 74.5% (inactive) |
| O=C(Nc1ccccc1)Nc1ccc(C(=O)/C=C/c2ccc(N3CCCC3)cc2)cc1 | 45.9% (inactive) |
| CN(C)c1ccc(-c2ccc(-c3ccc(C(=N)N)cc3)s2)cc1 | 0.528% (active) |
| COc1ccc(C(=O)/C=C/c2ccccn2)c(O)c1 | 91.3% (inactive) |
| O=C(NCc1ccc(Cn2c(=O)sn(-c3ccccc3)c2=O)cc1)OCc1ccc2c(Br)cc(Br)c(O)c2n1 | -41.6% (active) |
| Cn1cc(-c2nnc(-c3cn(C)c4ncccc34)o2)c2ccccc21 | -20.3% (active) |
